Data published in PubChem BioAssay AID1839 (Johns Hopkins Ion Channel Center, 2009).
The campaign covered roughly 2,400 compounds. About 220 (9.2%) were called active. Shown is part of a subset that was picked to be rich in actives. Unmarked numbers belong to inactive results.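 How the source made its calls: active means signal change above the mean of dofetilide-free buffer controls plus 3 SD, so a positive margin; inactive means the rest.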

assay: thallium signal changes without hERG – cell-based, CHO-K1 parental line, FluxOR thallium flux, counter-screen for hERG block protection project, confirmation (AID 1839); details: CHO-K1 parental cells, FluxOR thallium flux fluorescence; at 10 µM;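 further: compounds applied alone with no dofetilide to cells lacking hERG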

| Structure (SMILES) | signal change vs control minus 3*SD hit threshold (margin above threshold, higher = more increase) |
| --- | --- |
| O=C(NC(=S)Nc1nc(-c2ccccc2)cs1)c1ccco1 | -21.2% |
| Cc1ccc(C(C)NC(=O)c2cccs2)cc1C (configuration not stated) | -16.2% |
| O=C(NC(=S)NCCc1ccc(Cl)cc1)c1ccco1 | -21.7% |
| CC(C)(C)NC(=O)C(=O)NNC(=O)c1ccccc1 | -23.3% |
| COc1ccc(NC(=O)C(=O)NNC(=O)C(C)Oc2ccc(Cl)cc2Cl)cc1 (configuration not stated) | -10.9% |
| CC1CCCCC1NC(=S)NC(=O)c1sc2ccccc2c1Cl (configuration not stated) | -26.5% |
| S=c1[nH]nc(CSc2nc3ccccc3s2)n1C1CCCCC1 | -26.3% |
| O=C(/C=C/c1ccccc1)CC(=O)c1ccccc1O | -29.3% |
| O=c1cc(-c2ccccc2)cc(-c2ccccc2)n1O | -22.5% |
| CCN(CC)S(=O)(=O)c1cc(OC)ccc1N=Nc1ccc(O)c2ncccc12 | 5.8% (active) |
| CC1Cc2cc(S(=O)(=O)NCc3ccccc3)ccc2N1C(=O)C1CCC1 (configuration not stated) | -33.7% |
| O=C(NC(=S)Nc1ccccc1)c1cncc(C#Cc2ccccc2)c1 | -27.9% |
| COc1ccc(-c2cc(C(=O)N3CCCC3)no2)cc1OC | -5.8% |
| C[n+]1ccccc1/C=C/c1c(F)cccc1F | -21.1% |
| Cc1ccc(N=Nc2ccc(O)c3ncccc23)cc1 | -33.4% |
| O=C(NC(=S)N1CCCc2ccccc21)c1ccc(Br)cc1 | -8.9% |
| CCOC(=O)CC(=O)CSc1nc2c(C)c(C)ccc2cc1C | -25% |
| Cc1cc(NC(=O)/C(C#N)=C/c2ccco2)n(-c2ccccc2)n1 | -40.7% |
| O=C(O)/C=C/C(=O)Nc1ccc(OC(F)(F)F)cc1 | -22.2% |
| Cc1nnc(NC(=O)C2CCCN(S(=O)(=O)c3ccccc3C(F)(F)F)C2)s1 (configuration not stated) | -12.2% |
| Cc1ccccc1OC(=O)n1c(=S)oc2cc(Cl)ccc21 | -25.4% |

| Structure (SMILES) | signal change vs control minus 3*SD hit threshold (margin above threshold, higher = more increase) |
| --- | --- |
| CN(CCc1ccccn1)C(=O)CCC1CCCN(C(=O)c2ccsc2)C1 (configuration not stated) | -22.3% |
| O=C(O)COc1ccccc1/C=C1\SC(=S)N(NC(=O)c2ccccc2O)C1=O | -20.5% |
| COc1ccc(-n2c(O)c(/C=C3\C=Nc4ccccc43)c(=O)[nH]c2=O)cc1 | -43% |
| CC1=NN(C(=O)c2ccc(Cl)cc2)C(O)(c2ccccc2)C1 (configuration not stated) | -21.7% |
| Cc1ccc(Cn2c(=S)[nH]c3ccccc3c2=O)cc1 | -14.9% |
| CC(C)c1ccc(OCC(=O)NN2C(=O)c3ccccc3C2=O)c(Br)c1 | -24% |
| Cc1nc(NCCc2ccc(S(N)(=O)=O)cc2)c2c(C)c(C)sc2n1 | -24.9% |
| O=C1c2cccc3cccc(c23)C(=O)C1(O)O | -20.6% |
| COc1ccc(S(=O)(=O)N2CCN(C(=O)CNC(=O)c3ccc4c(c3)OCO4)CC2)cc1 | -26.4% |
| CCC1CCCCN1C(=S)NC(=O)c1cccs1 (configuration not stated) | -31.1% |
| CCOc1ccc(-c2c(=O)n(O)c3ccccc3[n+]2[O-])cc1 | 19.7% (active) |
| CCOC(=O)c1c(NS(=O)(=O)c2ccc(Br)cc2)sc2c1CCC2 | 32.6% (active) |
| CCCn1c(SCC(=O)N2CCN(C(C)=O)CC2)nc2sc3c(c2c1=O)CCC3 | -6.2% |
| CCCn1c(SCC(N)=O)nc2c(c1=O)C1(CCCC1)Cc1ccccc1-2 | -7.7% |
| CCOC(=O)c1c(NC(=S)NC)sc2c1CC(C)(C)SC2 | 22.5% (active) |
| Cc1cc(C(=O)NNC(=O)c2cccs2)nn1C(C)(C)C | -25.3% |
| Cc1ccc(S(=O)(=O)NC(=S)NC2CCCCC2)cc1 | -13% |
| CC(C)C1Cc2c(sc3[nH]c(=S)n(Cc4ccccc4)c(=O)c23)CO1 (configuration not stated) | -10.8% |
| Cc1ccc(/C=N/NC(=O)c2cc3ccccc3cc2O)o1 | 18.2% (active) |
| Cc1ccc(/C=C(\NC(=O)c2ccccc2)C(=O)N2CCCCC2)cc1 | -35.4% |
| CCCSC(=S)c1c(C)[nH]n(-c2ccccc2)c1=O | -12.5% |

| Structure (SMILES) | signal change vs control minus 3*SD hit threshold (margin above threshold, higher = more increase) |
| --- | --- |
| O=C(COc1ccc2ccccc2c1)NNC(=O)C(=O)Nc1ccccc1 | 15.8% (active) |
| COC(=O)CSc1nc(N2CCCCC2)c2c(c1C#N)CCCC2 | -8.9% |
| COc1ccc(C)cc1NC(=O)Nc1ccc(C(=O)N2CCCC2)cc1 | -20.5% |
| CC1CCN(C(=S)NC(=O)c2cccs2)CC1 | -12% |
| S=c1nc(-c2ccc(Br)cc2)[nH]c2ccccc12 | 53.6% (active) |
| CC1(C)Cc2c(sc3[nH]c(=S)n(Cc4ccccc4)c(=O)c23)CO1 | -22.2% |
| CCOC(=O)c1sc(=S)n2c1[nH]c(=O)c1ccc(C(=O)OC)cc12 | 27.7% (active) |
| CC(=O)c1n[nH]nc1NC(=O)c1ccccc1 | -17.2% |
| Cc1ccc(O)c(C(=O)CC(=O)c2ccccc2Cl)c1 | -27.9% |
| CCCOC(=S)NC(=O)c1sc2ccccc2c1Cl | -4% |
| O=C(Nc1nc(=S)ss1)c1ccc(Cl)cc1Cl | 56.5% (active) |
| COc1cccc(C(=O)NNC(=O)C(=O)Nc2ccc(C)c(Cl)c2)c1 | 13.6% (active) |
| CCc1cc2cc(C)cc(C)c2[nH]c1=S | -11.2% |
| Cc1ccc2nsnc2c1S(=O)(=O)Nc1cccc2nsnc12 | -18.7% |
| CCCCC1(O)CC(C(F)(F)F)=NN1C(=O)COc1ccccc1 (configuration not stated) | -36.4% |
| O=C(NC(=S)Nc1ccc(N2CCOCC2)c(Cl)c1)c1sc2ccccc2c1Cl | -3.9% |
| COc1ccc(OCC(=O)Nc2c3c(nn2-c2ccc(OC)cc2)CS(=O)(=O)C3)cc1 | -14.9% |
| COc1ccc(OC(=O)Cc2cccc3ccccc23)cc1 | -30.2% |
| CNC(=S)N/N=C/c1cc(Br)cc(Br)c1O | -14.8% |
| COc1ccc(C(=O)NNC(=O)C(=O)Nc2cccc3ccccc23)cc1 | 12.2% (active) |
